Positions count from the first letter of the chain named. In all, about 9,900 sequences were measured (“r (bound/input frequency ratio)”: median about 0.7, highest 2% from about 6.5 on). Only a selection was taken, and the highest values are over-represented in it overall.

16 molecules from paper PMC12864922, “TDP-43 directly inhibits mRNA accumulation in neurites through modulation of mRNA stability” can be followed below.

B1: ENSMUSG00000004113.301|Cacna1b (ssRNA)
RNA: GGGAGUUCUACAGUCCGACGAUCGCUUCGAUAUCCGCAUGCUAAGGCACUCCUUGGUGUGGUCUCUCUGUUUUGAAACUUCUGAUGACUUCUUGGUGGCUUGUUGUCUUCUACCCCAUGUUUCUCACAGGAUCUGUGUGUGUGUGUGUGUGUGUGUGUGUGUGUGUGUGUGUGUGUGUUAGCAUGUGUGUAUUAGCGUGUGUGAGUGUGUGAGCAUGCACGAGUCAUAGGAGAUGCAGGUGUAUGUGUGUGGUGUGCAUAUGUGUAUGUGUGUGUGUGUGUGUGUGUGUGUAGGUGUGUUCAGCUCUUGCGGUCGCACUAGUGUGGAAUUCUCGGGUGUCAAGG
B2: ENSMUSG00000090935.77|Synj2bp|54:58 (ssRNA)
RNA: GGGAGUUCUACAGUCCGACGAUCGCUUCGAUAUCCGCAUGCUACUUUGUCAGCAUAGGCAGGAGUCCUUUAGGAUUUCUGCCUAUCAGUAAAAGAACAUACUAACCCAAGUUCUACCUUCAGUGGAUUAAAGUUUCAUUAAGUGAAAAUGGAAAGAAAGUAGAAUUACUUGGUAAGAGGCCAAAUGAGGAUACAGAGGCUGAAGAAGAUUGAAAGGAGCUAGUGUAAACAAACAAACAAACAAACAAACAAAAAACCAAACCCCAAAACAAAAACAAAAACAAAACAAAAUUGGAGAAAGCAGCUCUUGCGGUCGCACUAGUGUGGAAUUCUCGGGUGUCAAGG
B3: ENSMUSG00000090935.14|Synj2bp|150:154 (ssRNA)
RNA: GGGAGUUCUACAGUCCGACGAUCGCUUCGAUAUCCGCAUGCUAGAGAGCAGUCAGAUAUGAACGGACGGGUGGAUUAUUUAGUCACGGAGGAAGAGAUCAACCUGACGAGAGGACCUUCGGGUAAAUGGCCAAGAUCUGAAGAACCUGCUGCACCAAGAUGCUGUAGACCUCUUCCGUAAUGCGGGAUGUGCACACACCCUGAGAGUACAGCACAGGUUACCAGUGCAGAAUGGACCUAUAGUACAUCGAGGUGAAGGAGAGCCAAGUGGAGUUCCUGUAGCUAUGGUGCUGCUACCAGUGUUCUCUUGCGGUCGCACUAGUGUGGAAUUCUCGGGUGUCAAGG
B4: ENSMUSG00000090935.23|Synj2bp (ssRNA)
RNA: GGGAGUUCUACAGUCCGACGAUCGCUUCGAUAUCCGCAUGCUAUCAACCUGACGAGAGGACCUUCGGGUAAAUGGCCAAGAUCUGAAGAACCUGCUGCACCAAGAUGCUGUAGACCUCUUCCGUAAUGCGGGAUGUGCUGUGUCCCUGAGAGUACAGCACAGGUUACCAGUGCAGAAUGGACCUAUAGUACAUCGAGGUGAAGGAGAGCCAAGUGGAGUUCCUGUAGCUAUGGUGCUGCUACCAGUGUUUGCCCUCACCAUGGUAGCAGUUUGGGCCUUCGUGAGAUACCGAAAGCAGCUUUGCUCUUGCGGUCGCACUAGUGUGGAAUUCUCGGGUGUCAAGG
B5: ENSMUSG00000031028.306|Tub|133:137 (ssRNA)
RNA: GGGAGUUCUACAGUCCGACGAUCGCUUCGAUAUCCGCAUGCUAAUUGCCAUCAGAGAACCCUCAGCGAGGUAGCCUUUGUUUACAGUCUAGUUUCUAGAGGGCAGUAGGACUUCCAUGCUGGGGCUGGCCUAUCUCCUGAUGAAAGAUUACAGUGCCAUCUCCUUCCCAUAGUUCACACACUGCCCUCCCUCCCUGACUUUAUAGGGAGAAAUCUCCUGACAUUAGAGGUGAUAGAAACCAGAGCUUUAGUCUAGUCAGGCUGUUUCUCUGGGUUGACAAGUUUAAGGUUGAACAGGCUGAUUCUCUUGCGGUCGCACUAGUGUGGAAUUCUCGGGUGUCAAGG
B6: ENSMUSG00000004113.120|Cacna1b (ssRNA)
RNA: GGGAGUUCUACAGUCCGACGAUCGCUUCGAUAUCCGCAUGCUAGGGACUUUCUGAGCCUCGUGGAGAGUGUGGUUUGUCCAAAUGUGUGGCAUGGGAGAUAGGGUACCCCUGAAAGCAAGGAAAGGAGCCCAGCUGUGGCCUGGUAGCACCUGCCGGCACCAGUGAUCUCACGUCUCUUGUGGUCUUGGAGUCAAAUAGCACAUGUAUGUAGAGAUGCGCUCAAGGGCCUGCCUUUCACCUACACUGUCACCAUAACAGGGACCAAAUCUGGAGGAUGUCCUUGCUGUUGAUUCUGGUUUUCACUCUUGCGGUCGCACUAGUGUGGAAUUCUCGGGUGUCAAGG
B7: ENSMUSG00000061578.1213|Ksr2|85:89 (ssRNA)
RNA: GGGAGUUCUACAGUCCGACGAUCGCUUCGAUAUCCGCAUGCUAUCUCACACCCCUGUCCCCGUCCCCUCCACCCCCCGGCAGCAUGCUUCACUCUAUGAAUGAGCCGCUGGGAUAUUGACAUGGAGAACACAUGAUGGAAAAAGCCUCCACACCCAACAUAACUCUCCAGAGAGAUAUUGAAAGUGAUGGGCAGAGAGUCUGACAAUGACCCAGGGGUCAUUGUGAGUCCUAGGCUGAAUCUGUAAUGGGGUCCAAAGUGCAGGAGAGACUGCAUUCACCUUGUUGGUGGGGUGGGGCUUCUUCUCUUGCGGUCGCACUAGUGUGGAAUUCUCGGGUGUCAAGG
B8: ENSMUSG00000061578.1431|Ksr2|157:161;252:256 (ssRNA)
RNA: GGGAGUUCUACAGUCCGACGAUCGCUUCGAUAUCCGCAUGCUACUCUCUGUCUCUCUCACUCAUUGCCAACAUGUUGCUGGGAAAGAAUAUUUGAUUUAGAUGCCAAUCAGGAAGGCAAGUAGGAUGGAUGGAUGAGUGAGUGGAUAGGUAGGUAUAUAAAUGGAUGGAUGGGUGAUGGAUGGGUAAAUGAAUGGAUAGCAUACUGAAUGAAUGGAUGAUGGAUGAAUGGAUGGGUAGGUGGGUAGAUAGGUAUAUGAAUGAAUGGAUGAAUGGAUGGGUGAAUGGAUGGAUAGCAUACUGAACUCUUGCGGUCGCACUAGUGUGGAAUUCUCGGGUGUCAAGG
B9: ENSMUSG00000061578.1432|Ksr2 (ssRNA)
RNA: GGGAGUUCUACAGUCCGACGAUCGCUUCGAUAUCCGCAUGCUAGUCUCUCUCACUCAUUGCCAACAUGUUGCUGGGAAAGAAUAUUUGAUUUAGAUGCCAAUCAGGAAGGCAAGUAGGAUGGAUGGAUGAGUGAGUGGAUAGGUAGGUAUAUAAAUGGAUGGAUGGGUGAUGGAUGGGUAAAUGAAUGGAUAGGUAUGUGAAUGAAUGGAUGAUGGAUGAAUGGAUGGGUAGGUGGGUAGAUAGGUAUAUGAAUGAAUGGAUGAAUGGAUGGGUGAAUGGAUGGAUAGGUAUGUGAAUAAAUGCUCUUGCGGUCGCACUAGUGUGGAAUUCUCGGGUGUCAAGG
B10: ENSMUSG00000061578.1430|Ksr2 (ssRNA)
RNA: GGGAGUUCUACAGUCCGACGAUCGCUUCGAUAUCCGCAUGCUAGUCUUGCUCUCUGUCUCUCUCACUCAUUGCCAACAUGUUGCUGGGAAAGAAUAUUUGAUUUAGAUGCCAAUCAGGAAGGCAAGUAGGAUGGAUGGAUGAGUGAGUGGAUAGGUAGGUAUAUAAAUGGAUGGAUGGGUGAUGGAUGGGUAAAUGAAUGGAUAGGUAUGUGAAUGAAUGGAUGAUGGAUGAAUGGAUGGGUAGGUGGGUAGAUAGGUAUAUGAAUGAAUGGAUGAAUGGAUGGGUGAAUGGAUGGAUAGGUACUCUUGCGGUCGCACUAGUGUGGAAUUCUCGGGUGUCAAGG
B11: ENSMUSG00000061578.1434|Ksr2|139:143;234:238 (ssRNA)
RNA: GGGAGUUCUACAGUCCGACGAUCGCUUCGAUAUCCGCAUGCUACAUUGCCAACAUGUUGCUGGGAAAGAAUAUUUGAUUUAGAUGCCAAUCAGGAAGGCAAGUAGGAUGGAUGGAUGAGUGAGUGGAUAGGUAGGUAUAUAAAUGGAUGGAUGGGUGAUGGAUGGGUAAAUGAAUGGAUAGCAUACUGAAUGAAUGGAUGAUGGAUGAAUGGAUGGGUAGGUGGGUAGAUAGGUAUAUGAAUGAAUGGAUGAAUGGAUGGGUGAAUGGAUGGAUAGCAUACUGAAUAAAUGGAUGGAUGGAUGCUCUUGCGGUCGCACUAGUGUGGAAUUCUCGGGUGUCAAGG
B12: ENSMUSG00000061578.1433|Ksr2|145:149;240:244 (ssRNA)
RNA: GGGAGUUCUACAGUCCGACGAUCGCUUCGAUAUCCGCAUGCUACUCACUCAUUGCCAACAUGUUGCUGGGAAAGAAUAUUUGAUUUAGAUGCCAAUCAGGAAGGCAAGUAGGAUGGAUGGAUGAGUGAGUGGAUAGGUAGGUAUAUAAAUGGAUGGAUGGGUGAUGGAUGGGUAAAUGAAUGGAUAGCAUACUGAAUGAAUGGAUGAUGGAUGAAUGGAUGGGUAGGUGGGUAGAUAGGUAUAUGAAUGAAUGGAUGAAUGGAUGGGUGAAUGGAUGGAUAGCAUACUGAAUAAAUGGAUGGACUCUUGCGGUCGCACUAGUGUGGAAUUCUCGGGUGUCAAGG
B13: ENSMUSG00000061578.1430|Ksr2|163:167 (ssRNA)
RNA: B10 RNA with G206C, U207A, A208U, U209A, G210C
B14: ENSMUSG00000061578.1433|Ksr2 (ssRNA)
RNA: B12 RNA with C188G, A189U, U190A, A191U, C192G, C283G, A284U, U285A, A286U, C287G
B15: ENSMUSG00000061578.1429|Ksr2 (ssRNA)
RNA: GGGAGUUCUACAGUCCGACGAUCGCUUCGAUAUCCGCAUGCUAAGAUCUGUCUUGCUCUCUGUCUCUCUCACUCAUUGCCAACAUGUUGCUGGGAAAGAAUAUUUGAUUUAGAUGCCAAUCAGGAAGGCAAGUAGGAUGGAUGGAUGAGUGAGUGGAUAGGUAGGUAUAUAAAUGGAUGGAUGGGUGAUGGAUGGGUAAAUGAAUGGAUAGGUAUGUGAAUGAAUGGAUGAUGGAUGAAUGGAUGGGUAGGUGGGUAGAUAGGUAUAUGAAUGAAUGGAUGAAUGGAUGGGUGAAUGGAUGGACUCUUGCGGUCGCACUAGUGUGGAAUUCUCGGGUGUCAAGG
B16: ENSMUSG00000061578.1432|Ksr2|151:155;246:250 (ssRNA)
RNA: B9 RNA with G194C, U195A, A196U, U197A, G198C, G289C, U290A, A291U, U292A, G293C

Sequence of TDP-43 (Q13148 whole entry): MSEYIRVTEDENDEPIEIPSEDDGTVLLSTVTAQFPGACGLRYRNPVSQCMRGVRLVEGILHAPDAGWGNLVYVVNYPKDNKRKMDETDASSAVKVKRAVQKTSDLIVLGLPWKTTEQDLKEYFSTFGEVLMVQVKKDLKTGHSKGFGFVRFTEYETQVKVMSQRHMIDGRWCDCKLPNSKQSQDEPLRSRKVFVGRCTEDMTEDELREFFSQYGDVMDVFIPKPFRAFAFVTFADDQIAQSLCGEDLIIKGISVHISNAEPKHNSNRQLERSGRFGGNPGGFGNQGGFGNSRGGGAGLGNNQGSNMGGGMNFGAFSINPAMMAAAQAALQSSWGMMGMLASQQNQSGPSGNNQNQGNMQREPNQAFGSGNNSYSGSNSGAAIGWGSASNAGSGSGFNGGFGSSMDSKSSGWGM

The test addresses TDP-43 (Homo sapiens, UniProt Q13148 1-414). Put plainly: RNA Bind-n-Seq with designed 260-mer pool; 25 mM Tris-HCl, 150 mM KCl, 3 mM MgCl2, BSA (printed 500 mg/mL), 20 units/mL SUPERase IN; pH not stated; 500 nM RNA pool, 1 h, 4 C; TDP-43 5, 50, 500 nM; high values mean tight binding. Particulars: protein: recombinant; tags: SBP (GST cleaved off with PreScission; pGEX-GST-SBP). Put shortly: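 An in vitro-transcribed pool of 260-nt 3′ UTR oligos (500 nM) was incubated for 1 h at 4 °C with recombinant SBP-tagged TDP-43 at 5, 50 or 500 nM held on streptavidin beads. The buffer contained 25 mM Tris-HCl, 150 mM KCl, 3 mM MgCl2, BSA and SUPERase IN. Biotin-eluted bound RNA was sequenced, and binding, R, is each oligo's normalized read abundance in the bound sample over that in input.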
With B1, the binding signal is 5.79 R (bound/input frequency ratio).

Consider B2, for which the binding signal is 0.449 R (bound/input frequency ratio).

As for B3, the binding signal is 2.14 R (bound/input frequency ratio).

Turning to B4, the binding signal is 1.15 R (bound/input frequency ratio).

For the molecule B5, the binding signal is 0.368 R (bound/input frequency ratio).

As to B6, the binding signal is 1.21 R (bound/input frequency ratio).

With B7, the binding signal is 0.376 R (bound/input frequency ratio).

As to B8, the binding signal was 7.04 R (bound/input frequency ratio).

As for B9, the binding signal was 6.18 R (bound/input frequency ratio).

Regarding B10, the binding signal was 6.58 R (bound/input frequency ratio).

In the case of B11, the binding signal was 3.79 R (bound/input frequency ratio).

Take B12: the binding signal was 7.14 R (bound/input frequency ratio).

As to B13, the binding signal was 5.26 R (bound/input frequency ratio).

As to B14, the binding signal is 6.35 R (bound/input frequency ratio).

Regarding B15, the binding signal is 4.48 R (bound/input frequency ratio).

Turning to B16, the binding signal is 5.51 R (bound/input frequency ratio).
